MBNL1 CUG block: inhibitors of human MBNL1 binding to CUG repeat RNA; Q9NR56; TR-FRET MBNL1-His/biotin-(CUG)12 binding, 665/545 ratio; Potency, µM (doses to about 57.5 µM), usual class: inhibitors; actives 0.036% (n = 280,000); active = well fitted inhibition curve with a large enough effect in the signal ratio, with a control signal flat, not every such curve was filed as active; inconclusive = small, poorly fitted or top-dose-only effect, or effect the other way, or a change in a side signal; inactive = no such curve, though single readings can be large or run the other way; the % refers to the signal ratio
Target sequence (Q9NR56 whole entry, looked up): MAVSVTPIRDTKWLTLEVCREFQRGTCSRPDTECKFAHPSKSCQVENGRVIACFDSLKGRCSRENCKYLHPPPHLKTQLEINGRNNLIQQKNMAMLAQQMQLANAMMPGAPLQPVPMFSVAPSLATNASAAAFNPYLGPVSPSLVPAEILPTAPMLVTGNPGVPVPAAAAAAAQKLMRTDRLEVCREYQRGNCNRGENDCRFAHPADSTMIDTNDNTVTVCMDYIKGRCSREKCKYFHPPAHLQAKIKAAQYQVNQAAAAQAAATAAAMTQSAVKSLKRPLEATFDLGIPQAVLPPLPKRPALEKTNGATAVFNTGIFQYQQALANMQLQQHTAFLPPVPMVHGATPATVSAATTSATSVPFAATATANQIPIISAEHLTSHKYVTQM
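TR-FRET between His-tagged MBNL1 and biotin-(CUG)12 RNA, detected with Tb anti-His antibody (0.055 ng/ul) and streptavidin-XL665 (5 nM), 60 min at room temperature. Compounds titrated 92 nM to 58 uM; 665/545 nm ratio normalized to buffer and complex controls.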
ClpP mod: qHTS Assay for Activators of ClpP; Potency, µM (highest dose often 57.5 µM); purified B. subtilis ClpP, FRET peptide cleavage, 20 min; AID 651965, 2013; actives 1.9% (n = 340,000); active = well fitted falling curve with a large enough effect; inconclusive = small, poorly fitted or top-dose-only effect; inactive = no such curve, though single readings can be large or run the other way; note: the source files actives as falling curves though it sought activators and does not explain the sign; nearly all actives have a fitted effect of over 65% in size
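ClpP 10 microg/mL final, pH 8 Tris/KCl buffer with BSA, glycerol, Tween-20; compound pinned in; FRET-FV substrate; RT 20 min; Ex320/Em430; ΔFRET vs ADEP 5.8 microM, DMSO, no enzyme.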
TCR activator: activates T cell receptor signaling | primary human leukocytes, anti-CD3, IL-2 HTRF, 48 h | Potency, µM (titrated, usually from 9.22 µM), most hits filed as activators | 330,000 tested, under 10 active
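Activity was scored as IL-2 release from primary human leukocytes given only a TCR signal (a-CD3 beads) plus compound for 48 hr. Detection used a two-antibody HTRF format read at 665nm.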
AT treatment: potential ataxia-telangiectasia treatment | F2112 A-T fibroblasts, KAP-1 phosphorylation AlphaLISA; neocarzinostatin DNA damage 30 min before lysis | Potency, µM (series often up to 57.5 µM), usual class: activators | actives 0.19% (n = 320,000) | AID 485349; note: nearly all actives have a fitted effect of over 45% in size
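hTERT-immortalized A-T patient fibroblasts (F2112), 500 cells/well in OPTI-MEM, 1% FBS, got compounds for 60 min, then NCS for 30 min at 37C. Lysates were then assayed for phospho-KAP-1 by AlphaLISA (anti-pKAP1 donor, anti-KAP1 acceptor beads), 6 hr at 25C.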
Mito fusion act: blocks mitochondrial division or promotes mitochondrial fusion | actives 0.23% (n = 320,000) | AID 485298 | S. cerevisiae fusion-defective mutant growth rescue, CellTiterGlo 48 h | Potency, µM (doses to about 46.1 µM), actives largely listed as activators; note: nearly all actives have a fitted effect of over 45% in size
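Growth-rescue viability read-out: after 48 h at the non-permissive 37C in glycerol/ethanol YPEG, yeast mitochondrial fusion mutants are measured by CellTiterGlo luminescence; compounds (23 nl pinned per well) restoring growth score as division inhibitors or fusion activators.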
GRP78 ERSR act: ER stress response induction in glioma; U87-MG GRP78 promoter luciferase reporter, 16 h; Potency, µM, hits mostly activators; actives 0.02% (n = 420,000); note: series mostly up to about 76 µM; nearly all actives have a fitted effect of over 35% in size
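ERSR induction read as luciferase luminescence (Bright-Glo, 10 min at room temperature) in stably transfected human U87-MG glioma cells exposed to compounds for 16 h, using GRP78 as sensor.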
Numbers stand for hits; – = inactive; ? = inconclusive; · = no result shown; ! = a repeat was not active. The list is not random: actives were taken first. Their share in the collection is about 1.8%. Unless noted, calls come from the whole dose curve; as a rule, active = well fitted curve in the direction sought with a large enough effect; inconclusive = small, poorly fitted or top-dose-only effect, or another doubt; inactive = no such curve, though single readings can be large; an effect the other way counts as inactive or inconclusive.

SMILES	MBNL1 CUG block	ClpP mod	TCR activator	AT treatment	Mito fusion act	GRP78 ERSR act
O=C(Nc1cc(-c2ccc(F)c(F)c2)no1)c1ccccc1F	·	–	·	·	·	–
Cn1cc(CN2CCC(C3(c4ccccn4)NC(=O)N(CC4CCCO4)C3=O)CC2)c2ccccc21 (configuration not stated)	·	·	·	·	·	–
Cc1ccc(Nc2c(-c3c[nH]c4ccccc34)nc3cc(C)ccn23)cc1	·	28µM	·	·	·	–
O=[N+]([O-])c1ccc(/C=C2\C=C(C(O)c3ccc([N+](=O)[O-])cc3)c3ccccc32)cc1 (configuration not stated)	·	–	·	·	·	–
Cc1ccc(-n2nc(CO)c(C(=O)NCc3ccccn3)n2)cc1C	·	–	·	·	·	–
Cc1ccc(NC(=O)[C@@H](c2ccccc2)N2Cc3ccccc3C2=O)cc1	·	–	·	·	·	–
CCc1ccc(-n2nc(CO)c(C(=O)NC)n2)cc1	·	14µM	·	·	·	–
Cc1c(-c2ccccc2)[n+](=O)c(-c2ccco2)c(C)n1[O-]	–	28.2µM	–	–	–	–
COc1ccc(-c2nc3ccc(C)cn3c2NCc2ccc3c(c2)OCO3)cc1	–	?	–	–	–	–
CCCCn1cnc2c(=O)[nH]c(N)nc21	·	?	·	·	·	–
Cc1cccc(NC(=S)N/C(=N/S(=O)(=O)c2ccccc2)c2ccccc2)c1	–	2.2µM!	–	–	–	–
Cc1cnc(-c2nnc(N(C)C(=O)C3CCCO3)s2)cn1 (configuration not stated)	–	28.2µM	–	–	–	–
OC(c1cc(C(F)(F)F)nc2c(C(F)(F)F)cccc12)C1CCCCN1 (configuration not stated)	·	–	–	–	–	–
Cc1ncc2c(c1CNC(=O)c1cncs1)CCN(C(=O)c1cc(F)c(F)cc1F)C2	·	·	·	·	·	–
Brc1ccc2[nH]c3c(N4CCc5ccccc5C4)ncnc3c2c1	–	32µM	–	–	–	–
CCOc1ccccc1NC(=O)COc1coc(CN2CCc3ccccc3C2)cc1=O	·	?	–	–	–	–
CCN1CCN(C(=S)Nc2ccc3nc(N4CCN(CC)CC4)cc(C)c3c2)CC1	·	?	–	–	–	–
Nc1cccc(CCc2nc3cc4ccccc4cc3[nH]2)c1	–	–	–	–	20µM	–
COC(=O)C(C)Oc1cc(OC(C)C(=O)OC)c2c(-c3ccccc3)cc(=O)oc2c1 (configuration not stated)	–	–	–	–	–	32µM
O=C(NCc1cccs1)c1cnc2ccccn2c1=O	?	25.1µM	–	–	–	–
CC(=O)c1cccc(NC(=S)NC2CC2)c1	–	–	–	–	–	–
O=C(NCCc1ccccc1)c1ccccc1NS(=O)(=O)N1CCCC1	–	14µM	–	–	–	–
CCOc1cc(CNc2ccccc2)cc(Br)c1OCc1ccc(F)cc1	–	–	–	–	–	–
Cc1sc2ncn(/N=C/c3cn(-c4ccccc4)nc3-c3ccccc3)c(=O)c2c1C	·	·	·	·	·	–
CCOC(=O)CSc1nc2c(c(-c3ccc(C)o3)c1C#N)CCCC2	–	28µM	–	–	–	–
CCOc1ccc(-c2cc(C(=O)O)c3ccccc3n2)cc1	–	35.5µM	–	–	–	–
CN(C)S(=O)(=O)c1ccc(C(=O)Nc2nnc(Cc3ccccc3)s2)cc1	–	22.4µM	–	–	–	–
CC[C@H](C)[C@H](NC(=O)[C@H](Cc1ccc(O)cc1)NC(=O)[C@H](Cc1cnc[nH]1)NC(=O)[C@H](CCCNC(=N)N)NC(=O)[C@H](CC(C)C)NC(=O)[C@H](C)NC(=O)[C@H](CO)NC(=O)[C@H](Cc1ccc(O)cc1)NC(=O)[C@H](Cc1ccc(O)cc1)NC(=O)[C@H](CCCNC(=N)N)NC(=O)[C@H](C)NC(=O)[C@H](CCSC)NC(=O)[C@H](CC(=O)O)NC(=O)[C@H](CCC(=O)O)NC(=O)[C@H](C)NC(=O)[C@@H]1CCCN1)C(=O)N[C@@H](CC(N)=O)C(=O)N[C@@H](CC(C)C)C(=O)N[C@H](C(=O)N[C@H](C(=O)N[C@@H](CCCNC(=N)N)C(=O)N[C@@H](CCC(N)=O)C(=O)N[C@@H](CCCNC(=N)N)C(=O)N[C@@H](Cc1ccc(O)cc1)C(N)=O)[C@@H](C)O)[C@@H](C)CC	·	·	·	·	·	–
O=C(Nc1ccc2oc(-c3ccccc3F)nc2c1)c1ccc2c(c1)OCCO2	–	28.2µM	–	–	–	–
CCc1ccc(-n2nc(CO)c(C(=O)NCc3cccnc3)n2)cc1	·	?	·	·	·	–

Compound activity as filed in PubChem BioAssay.
